Screens as filed in PubChem BioAssay.
SW480 rereplic = induces DNA re-replication in SW480 colon adenocarcinoma cells; Potency, µM (titrated, usually from 46.1 µM), hits mostly activators; AID 624297; 340,000 compounds, 1.8% hits; SW480 DNA re-replication, Hoechst DNA content imaging, 48 h; also: nearly all actives have a fitted effect of over 55% in size
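Compounds, transferred as 23 nL by pin tool, were incubated with cells for 48 hr; DNA content per nucleus was then quantified by Hoechst staining and fluorescence plate imaging.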
a7 integrin act = activates integrin-mediated alleviation for muscular dystrophy | alpha7betagal myoblasts, beta-gal FDG fluorescence, 48 h | Potency, µM (doses to about 38.3 µM), actives largely listed as activators | 350,000 compounds, 0.064% hits | AID 624291; also: nearly all actives have a fitted effect of over 60% in size
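alpha7betagal+/- myoblasts (passage 13, 250/well) treated 48 h at 37C with compounds at 1:260 dilution of DMSO stock. Lysed, then beta-galactosidase activity read as FDG fluorescence (ex 480/em 540) after 30 min, with pre-read for autofluorescence.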
Mito fusion act = mitochondrial division inhibition or fusion activation; S. cerevisiae fusion-defective mutant growth rescue, CellTiterGlo 48 h; 320,000 compounds, 0.23% hits; Potency, µM (titrated, usually from 46.1 µM), actives largely listed as activators; AID 485298; also: nearly all actives have a fitted effect of over 45% in size
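Yeast fusion mutant, YPEG (non-fermentable carbon), compound, 48 h at 37C non-permissive; CellTiterGlo added, 10 min RT, luminescence read. Rescued growth = division inhibition.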
MCF10A rerep = DNA re-replication induction in MCF 10a cells. Potency, µM (highest dose often 46.1 µM), hits mostly activators. 350,000 compounds, 2.9% hits. MCF 10A DNA re-replication, Hoechst nuclear intensity, 48 h; also: nearly all actives have a fitted effect of over 50% in size
AT treatment = candidate therapy for ataxia-telangiectasia; Potency, µM (doses to about 57.5 µM), hits mostly activators; 320,000 compounds, 0.19% hits; F2112 A-T fibroblasts, KAP-1 phosphorylation AlphaLISA; neocarzinostatin DNA damage 30 min before lysis; also: nearly all actives have a fitted effect of over 45% in size
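ATM-like activity read as KAP-1 phosphorylation via AlphaLISA donor/acceptor antibody pairs after lysis and 6 hr at 25C. Cells were ATM-null patient fibroblasts (F2112, hTERT), dosed 60 min, then exposed to the DSB inducer NCS for 30 min.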
Each line names hits and unclear results; the compound was inactive in the other large screens; ! = repeats disagree. Only some compounds are listed: those with a hit (about 4.2% of all), similar ones and a draw of the others. Calls follow the shape of the dose curve; as a rule, active = well fitted activation curve with a large enough effect; inconclusive = small, poorly fitted or top-dose-only effect; inactive = no such curve, though single readings can be large or run the other way.

COc1ccc(Nc2cc(O)c3ncccc3c2)cc1	Mito fusion act inconclusive (no result: SW480 rereplic, a7 integrin act, MCF10A rerep)
CN(C)c1oc(/C=C/c2ccccc2)nc1C#N	SW480 rereplic 15µM, MCF10A rerep inconclusive, AT treatment inconclusive
C[C@H]1CN([C@@H](C)CO)C(=O)c2cc(Br)cnc2O[C@H]1CN(C)C(=O)Cc1ccccn1	none (no result: SW480 rereplic, Mito fusion act, MCF10A rerep, AT treatment)
N#Cc1cccc(NC(=O)CSc2cccc[n+]2[O-])c1	none (no result: Mito fusion act)
CCSC1=NCCN1S(=O)(=O)c1ccc(NC(C)=O)cc1	none
CCCC(=O)Nc1ccc2c(c1)nc(CN1CCN(C(=O)OCC)CC1)n2C	none
c1coc(CNc2nc(N3CCCCC3)nc3ccccc23)c1	none
OCCNc1nc(-c2ccccc2)c2cc(Br)ccc2n1	SW480 rereplic inconclusive, MCF10A rerep inconclusive
COc1ccc([C@H]2C[C@H](n3cc(C4CC4)nn3)[C@@H](O)CN2CC2CCCCC2)cc1	none (no result: SW480 rereplic, Mito fusion act, MCF10A rerep, AT treatment)
NNC(=O)c1cn2ccccc2n1	none
CCOC(=O)COc1cccc2c(=O)n(CC(=O)NCc3ccc(F)cc3)ccc12	SW480 rereplic inconclusive, MCF10A rerep inconclusive
Cc1ccc2c(c1)[C@H]1[C@H](CO2)[C@H](c2ccccc2)[C@]2(C)C(=O)Nc3cc(Cl)ccc3C(=O)N12	SW480 rereplic inconclusive, Mito fusion act inconclusive, MCF10A rerep 9.2µM
COc1ccc(S(=O)(=O)Nc2cccc3ccc(O)cc23)cc1	SW480 rereplic inconclusive, MCF10A rerep 21µM (no result: Mito fusion act, AT treatment)
CCc1nc(Sc2nnnn2-c2ccccc2)c2c3c(sc2n1)CCCC3	SW480 rereplic inconclusive, MCF10A rerep 18µM
CCOC(=O)c1c(NC(=O)CSc2nnnn2-c2ccc3c(c2)OCO3)sc(C)c1C	SW480 rereplic inconclusive
Cc1noc(NS(=O)(=O)c2ccc(NC(=O)CSc3nc4c(cc3C#N)CCCC4)cc2)c1C	MCF10A rerep 23.1µM
O=C1SC(SC(=Nc2ccccc2)Nc2ccccc2)C(=O)N1c1ccccc1 (stereo not drawn)	none
CCCN(CCC)CCCNC(=O)c1cc2c(-c3ccc(OC)c(OC)c3)nn(C)c2s1	SW480 rereplic inconclusive, MCF10A rerep 18µM
COc1cc(C(=O)N/N=C/C2CC=CCC2)cc(OC)c1OC (stereo not drawn)	SW480 rereplic inconclusive, MCF10A rerep 3.7µM
COc1cccc(C(=O)N/N=C(\C)c2ccc(NC(=O)Cc3ccccc3)cc2)c1OC	SW480 rereplic inconclusive, a7 integrin act inconclusive, MCF10A rerep inconclusive
O=C(/C=C/c1ccc(Cl)cc1)Nc1ccc(CN2CCOCC2)cc1	SW480 rereplic inconclusive
Cc1cc(/C=C2\SC(=Nc3ccc(F)cc3)NC2=O)c(C)n1-c1ccc(S(N)(=O)=O)cc1	SW480 rereplic 8.2µM, MCF10A rerep 1.6µM
COc1ccc(/C=C(\C#N)C(=O)Nc2cc(C)c(Cl)cc2OC)cc1O	SW480 rereplic 10µM, MCF10A rerep inconclusive, AT treatment inconclusive
CCCCc1cc(=O)oc2cc(OCC(=O)NCC3CCC(C(=O)O)CC3)ccc12 (stereo not drawn)	none
Cn1c(=O)c(Sc2ccccc2)c(O)c2ccccc21	none
CCN1CCN(C(=O)CCCCCn2c(=O)[nH]c3cc(C(=O)OC)ccc3c2=O)CC1	none (no result: AT treatment)
Cc1nc([N+](=O)[O-])c(Br)n1CC(=O)c1ccccc1	SW480 rereplic inconclusive, MCF10A rerep inconclusive
O=C(OCc1c(-c2ccccc2)ncc2ccccc12)c1cccs1	none (no result: Mito fusion act)
COC(=O)c1cnn(-c2ccc(C(=O)Nc3ccc(C(C)=O)cc3)cc2)c1N	none (no result: SW480 rereplic, a7 integrin act, MCF10A rerep)
CCn1c(=NC(=O)C2COc3ccccc3O2)sc2c(C)ccc(OC)c21 (stereo not drawn)	MCF10A rerep 16µM
CCCS(=O)(=O)NCc1cn2cccc(C)c2n1	SW480 rereplic 10µM, MCF10A rerep 2.6µM
COc1ccc(OC)c(C(=O)CN2CCN(S(=O)(=O)c3ccc(Br)cc3)CC2)c1	SW480 rereplic inconclusive, MCF10A rerep 23µM
CCOc1ccc(CCNC(=O)CSc2nc3ncc(Cl)cc3[nH]2)cc1OCC	none
COc1ccc(CN(C)C(=O)C(Cc2ccccc2)NC(=O)c2ccccc2)c(OC)c1 (stereo not drawn)	SW480 rereplic inconclusive, Mito fusion act inconclusive
O=C(NCCN1CCN(c2ccccc2)CC1)c1ccc2c(c1)[nH]c(=S)n1c3ccccc3nc21	MCF10A rerep inconclusive
O=C(N/N=C/C1CC=CCC1)c1ccc(O)cc1O (stereo not drawn)	none
COc1cc2[nH]c(=S)nc(NC3CCCC3)c2cc1OC	none (no result: SW480 rereplic, a7 integrin act, MCF10A rerep)
COc1ccc(-c2nc(NC(=O)c3cc(C(C)(C)C)nn3C)sc2C)cc1	SW480 rereplic 16µM, MCF10A rerep 15µM
C=CCOc1ccc2c(c1)CCC1C2CCC2(C)C(O)C(O)CC12 (stereo not drawn)	SW480 rereplic inconclusive, MCF10A rerep inconclusive (no result: Mito fusion act, AT treatment)
O=C(CCC(=O)N1CCN(c2ccc(Cl)c(Cl)c2)CC1)c1ccccc1	Mito fusion act inconclusive, MCF10A rerep inconclusive
O=C(C1CCC(CNS(=O)(=O)c2cccs2)CC1)N1CCN(c2ccc(F)cc2)CC1 (stereo not drawn)	MCF10A rerep 16µM
COc1ccccc1NS(=O)(=O)CC12CCC(CC1=O)C2(C)C (stereo not drawn)	none
COc1ccccc1C(CCNS(=O)(=O)c1ccc(C)cc1)c1ccco1 (stereo not drawn)	MCF10A rerep 13µM
Cc1ccc(C(O)CSc2nnc(-c3ccc4ccccc4c3)n2C)cc1 (stereo not drawn)	none
CCC(CN(C)C)Oc1cc(NCc2ccccc2)c2ncn(C(C)C)c2c1 (stereo not drawn)	SW480 rereplic 18µM, MCF10A rerep inconclusive (no result: Mito fusion act)
Cc1nc(Sc2nnnn2C)c2c3c(sc2n1)CCC3	SW480 rereplic 5.8µM, MCF10A rerep 1.5µM
Cc1nn(CCC(=O)NNC(=S)Nc2ccc(F)cc2)c(C)c1Br	none
O=c1c2c3nc4ccccc4nc3n(CCN3CCOCC3)c2ncn1CCN1CCOCC1	none (no result: Mito fusion act, AT treatment)
Cc1ccnc(NC(=O)c2cccc(NS(=O)(=O)c3ccccc3C)c2)c1	none
O=C(O)CNc1nc(-c2ccccc2)c2cc([N+](=O)[O-])ccc2n1	none (no result: SW480 rereplic)
NC(=O)NC(=O)COC(=O)c1ccc(Cl)c(S(=O)(=O)N(Cc2ccccc2)c2ccc(Cl)cc2)c1	Mito fusion act inconclusive, MCF10A rerep 21µM
Fc1ccc(Nc2nc(N3CCOCC3)nc(N3CCOCC3)n2)cc1Cl	SW480 rereplic 18µM
O=C(Nc1cccc(F)c1)c1cccnc1NCCc1ccccc1	Mito fusion act inconclusive, MCF10A rerep inconclusive
O=C(CN(c1cccc(C(F)(F)F)c1)S(=O)(=O)c1ccc(Cl)c([N+](=O)[O-])c1)NCc1ccccc1Cl	SW480 rereplic inconclusive, MCF10A rerep 4.6µM
CCC(CO)Oc1cc(NCc2ccc(F)cc2)c2ncn(C(C)C)c2c1 (stereo not drawn)	SW480 rereplic inconclusive, MCF10A rerep 23µM (no result: Mito fusion act)
CCO[C@H]1OC(C(=O)N2CCN(C)CC2)=C[C@@H](c2csc3ccccc23)[C@@H]1CCCO	AT treatment 20µM
COc1ccccc1CNC(=O)[C@H](C)NC(=O)[C@@H]1Cc2ccccc2CN1	SW480 rereplic inconclusive
COc1ccc(NC(=O)c2nc[nH]c2C(=O)Nc2ccccc2C)cc1	SW480 rereplic 18µM, MCF10A rerep inconclusive
Cc1ccc(S(=O)(=O)Nc2ccc(N3CCCCC3)cc2)cc1	none
Cc1cn(CC(=O)NCCc2c[nH]c3ccccc23)c(=O)[nH]c1=O	none (no result: Mito fusion act, AT treatment)
Cc1nc(N2CCCCC2)c2c(C)c(C(=O)Nc3cccc(C(F)(F)F)c3)sc2n1	MCF10A rerep 18µM
CC1(C)CC(=O)c2cc(NC(=O)c3ccccc3)c(=O)oc2C1	none
